Data taken from ChEMBL document CHEMBL1157539, “Thousands of chemical starting points for antimalarial lead identification” (Nature, 2010).
Over roughly 13,000 compounds, “IFI” has its median near 4; the highest 2% begin near 17. What follows is part of a selection rich in the highest values, with near analogues and random picks from the rest.

Test: GSK_TCMDC: Inhibition Frequency Index (IFI). The number of non-kinase HTS assays where a compound showed > 50 % inhibition, expressed as a percentage of the number of such assays in which the compound was tested
Type: functional

In order of rising IFI:
1. O=C(c1cc(-c2cccs2)n[nH]1)N1CCN(S(=O)(=O)c2ccc(Br)cc2)CC1  0%
2. CN(C)c1ccc(OCCCCCCOc2ccccc2)cc1  0.72%
3. Cc1cc(=NN=CC=Cc2ccccc2)c2cc(F)ccc2[nH]1  0.75%
4. Cc1[nH]c(C)c(-c2ccc(-c3ccccc3C(F)(F)F)nc2)c(=O)c1Br  0.92%
5. Cn1c(Nc2cc(C(C)(C)C)on2)nc2cc(Nc3ccnc(Nc4ccc(CS(C)(=O)=O)cc4)n3)ccc21  0.95%
6. CN(C)c1ccc(C(c2ccc(N(C)C)cc2)c2cc([N+](=O)[O-])ccc2Cl)cc1  1.47%
7. Cc1cc(=NN=Cc2cccc(Cl)c2)c2ccc(F)cc2[nH]1  1.49%
8. CCCn1c(O)nnc1SCC(=O)Nc1cc(C(F)(F)F)ccc1Cl  1.57%
9. N#Cc1ccc(N2CCN(Cc3cccc(-c4cccc(-c5nc6cc(C(F)(F)F)ccc6[nH]5)c4)c3)CC2)nc1  1.92%
10. COc1cc(CC2c3cc(O)c(Cl)cc3CCN2C)c(OC)cc1C (stereo not drawn)  2.13%
11. COc1ccc2c(NN=Cc3ccc(Cl)cc3)ccnc2c1  2.26%
12. Cc1cccc2nc(-c3cccc(-c4cccc(NC(=O)c5csnn5)c4)c3)[nH]c12  2.7%
13. C=CCOC(=O)N1CCC(CNCc2ccc(-c3cccc(-c4nc5cc(F)ccc5[nH]4)c3)cc2)C1 (stereo not drawn)  2.91%
14. Cc1ccc2nc(N/C(N)=N/C(=O)NC3CCCCC3)nc(C)c2c1  3.42%
15. COc1cc2nc(SCCCC#N)n(C3CCCCCC3)c(=N)c2cc1OC  3.6%
16. Nc1cccc(CNCc2cccc(-c3ccc(-c4nc5ccccc5[nH]4)cc3)c2)c1  3.81%
17. CS(=O)(=O)c1cccc2sc(N3CCN(C(=O)c4ccc([N+](=O)[O-])o4)CC3)nc12  4%
18. C=CCn1c(Sc2ccc(C#N)c([N+](=O)[O-])c2)nnc1-c1ccc(Cl)cc1  4.23%
19. COc1cc2nc(NCCn3cccn3)nc(NCCc3ccccc3)c2cc1OC  4.23%
20. CN(C)Cc1cccc(-c2ccc3ccnc(N)c3c2)c1  4.42%
21. Cc1cc(N)nc2ccc(-c3ccc(CN)cc3)cc12  4.83%
22. [O-][s+]1nc(NCCCN(Cc2cccs2)c2ccccn2)c(NCc2ccccc2)n1 (stereo not drawn)  4.83%
23. Cc1cc(N[C@@H](Cc2ccccc2)C(=O)NC2CCCC2)nc(NCc2ccccc2C)n1  4.88%
24. CC1(C)NC(N)=NC(=N)N1OCCSCc1cc(Cl)sc1Cl  4.93%
25. CCCCNCc1ccc(-c2nc(CN(CCCn3ccnc3)C(=O)C3COc4ccccc4O3)cs2)cc1 (stereo not drawn)  4.93%
26. CCCCCCSc1nnc(COc2cccc3ccccc23)n1-c1ccc(OC)cc1  5.43%
27. COc1ccc(CCNc2nc(NCc3ccccc3)c3cc(OC)c(OC)cc3n2)cc1OC  5.84%
28. COc1cccc(CCNc2nc(NCc3ccccc3)c3cc(OC)c(OC)cc3n2)c1  5.93%
29. CCCCCCN(CCCCCC)CC(O)c1c(OC)ccc2ccccc12 (stereo not drawn)  5.93%
30. O=C(NCCCCN1CCC(c2ccc(-c3ccco3)cc2)CC1)c1ccc(NC(=O)c2ccc(Cl)cc2)cc1  5.98%
31. CC(CN(C)C)C(=O)Nc1cccc(-c2ccc(-c3nc4cc(C(F)(F)F)ccc4[nH]3)cc2)c1 (stereo not drawn)  6.31%
32. CC1CC1C(=O)NC1CCN(CC2(c3ccccc3)CCCCC2)CC1 (stereo not drawn)  6.38%
33. Cc1ccoc1C(=O)Nc1cccc(-c2cccc(-c3nc4cc(C(F)(F)F)ccc4[nH]3)c2)c1  6.48%
34. CCNC(C)(C)CN(Cc1ccc(-c2ccc(C(F)(F)F)cc2)cc1)C(=O)Cn1c(CCc2cccc(F)c2F)nc(=O)c2ccccc21  6.94%
35. Cc1cccc2nc(-c3ccc(-c4ccc(CN5CC(C)OC(C)C5)cc4)cc3)[nH]c12 (stereo not drawn)  6.94%
36. COc1ccc(CNC(=O)c2cnc3c(O)cccc3c2Nc2cccc(NC(=O)c3ccc(F)cc3)c2)cc1  6.98%
37. CCCCCCCNc1cc(C)nc2ccc(OC)cc12  7.3%
38. Cc1cc(N[C@@H](Cc2ccccc2)C(=O)NC2CCCC2)nc(Nc2ccccc2)n1  7.32%
39. COc1ccc2nc3cc(Cl)ccc3c(Nc3ccc(O)c(CNC(C)C)c3)c2c1  7.64%
40. CCC(=O)Nc1ccc(Nc2nc(C)cc(N3CCCC3)n2)cc1  7.84%
41. O=C(NCCc1ccccc1)N(Cc1ccccc1-c1ccc(CNCCc2ccccc2)cc1)C1CCN(Cc2ccccc2)CC1  7.86%
42. CCOC(=O)c1ccc(NC(=O)N[C@H]2CCN(CCCCCNC(=O)/C=C/c3ccc(Cl)c(Cl)c3)C2)cc1  7.91%
43. COc1cccc(CCc2ccc(O)c3c2C[C@H]2C[C@H]4[C@H](N(C)C)C(O)=C(C(N)=O)C(=O)[C@@]4(O)C(O)=C2C3=O)c1  8.41%
44. Cc1cccc(Nc2c(-c3cc(Br)ccc3O)nc3ncccn23)c1  8.7%
45. CN1CCN(CCCN(Cc2ccc(-c3ccc(CNCCc4ccccc4)cc3)cc2)C(=O)c2cccs2)CC1  9.03%
46. CC(C)c1ccc(S(=O)(=O)Nc2cccc(CCN3CCC(N4CCCCC4)CC3)c2)cc1  9.52%
47. COc1ccc(CCNC(C)Cc2ccc(C(=O)Nc3ccc(CC(C)NCCc4cccc(Cl)c4)cc3)cc2)cc1 (stereo not drawn)  9.86%
48. Nc1nccc2ccc(-c3ccsc3)cc12  10.1%
49. CC(=O)Nc1ccc(CN2CCC(NC(=O)c3ccc(-c4cccc(C(F)(F)F)c4)s3)CC2)cc1  10.3%
50. CN(C)c1ccc(CN2CCC(NC(=O)c3ccc(-c4cccc(F)c4)s3)CC2)cc1  10.5%
51. C=C(C)Cn1cc(C2CCN(CCN3CCC(CNC(=O)c4ccc(-c5ccc(C#N)cc5)cc4)CC3)CC2)c2ccccc21  10.9%
52. CN(C)c1ccc(-c2ccc(C(=O)NC3CCN(Cc4cccc(C(F)(F)F)c4)CC3)s2)cc1  11.1%
53. Cc1cc(N[C@@H](Cc2ccccc2)C(=O)NCCc2ccccc2)nc(NCC2CCCCC2)n1  11.4%
54. CCOc1cc2ccccc2cc1CNCCCCCCNCc1cc2ccccc2cc1OCC  11.5%
55. Cc1cc(N[C@@H](Cc2ccccc2)C(=O)Nc2ccccc2)nc(NCC2CCCCC2)n1  11.6%
56. CCc1c(C)nc(-n2nc(C)cc2NC(=O)C(CC)c2ccccc2)[nH]c1=O (stereo not drawn)  11.8%
57. COc1ccc(NC(=O)Nc2ccc(Nc3nc(C)cc(N4CCCC4)n3)cc2)cc1  11.8%
58. CC(C)c1ccc(CN2CCC(NC(=O)c3ccc(-c4cccc(Cl)c4)s3)CC2)cc1  12.1%
59. CCCc1cc(=O)[nH]c(-n2nc(C)cc2NC(=O)CC(c2ccccc2)c2ccccc2)n1  12.2%
60. Cc1ccc(Nc2cc(C)nn2-c2nc(C)cc(O)n2)cc1  12.3%
61. CC(C)(C)c1ccc(CN2CCC(NC(=O)c3ccc(-c4cccc(F)c4)s3)CC2)cc1  12.5%
62. CCCCOc1cc(CNCCCCCCNCc2cc(OCCCC)cc3ccccc23)c2ccccc2c1  12.5%
63. O=C(NC1CCN(Cc2cccc(C(F)(F)F)c2)CC1)c1ccc(-c2cccc(C(F)(F)F)c2)s1  12.7%
64. Cc1cc(-c2cccc(CNCc3ccc(F)cc3)c2)ccc1S(=O)(=O)NCCN1CCCC1  12.9%
65. CC(C)(C)c1ccc(CN2CCC(NC(=O)c3ccc(-c4cccc(C(F)(F)F)c4)s3)CC2)cc1  13%
66. CCCCCCOc1ccc(/C(N)=N\Cc2ccccc2)c2c1CCCC2  13.3%
67. CCCOc1c(CCNCCCCNCCc2ccc3ccccc3c2OCCC)ccc2ccccc12  14.7%
68. CCCCOc1c(CCNCCCCNCCc2cc(OC)c3ccccc3c2OCCCC)cc(OC)c2ccccc12  15%
69. O=C(NC1CCN(Cc2ccc3c(c2)OCCO3)CC1)c1ccc(-c2cccc(Cl)c2)s1  15.2%
70. CSc1ccc(CN2CCC(NC(=O)c3ccc(-c4cccc(C(F)(F)F)c4)s3)CC2)cc1  15.2%
71. Cc1cc(N2CCCC2)nc(Nc2ccc(NC(=O)Cc3ccccc3)cc2)n1  15.4%
72. CN(C)c1ccc(CN2CCC(NC(=O)c3ccc(-c4ccc(N(C)C)cc4)s3)CC2)cc1  15.5%
73. CC(C)(C)CCN1CCC(NC(=O)c2ccc(-c3cccc(C(F)(F)F)c3)s2)CC1  15.8%
74. Cc1cc(N2CCCC2)nc(Nc2ccc(NC(=O)Nc3ccccc3)cc2)n1  16.2%
75. CCCCOc1c(CNCCCCCCNCc2ccc3ccccc3c2OCCCC)ccc2ccccc12  16.6%
76. O=C(NC1CCN(Cc2ccsc2)CC1)c1ccc(-c2cccc(C(F)(F)F)c2)s1  16.7%
77. COc1cc2nc(NCCc3cccc(Cl)c3)nc(NCc3ccccc3)c2cc1OC  17.1%
78. O=C(NC1CCN(CCCc2ccccc2)CC1)c1ccc(-c2cccc(C(F)(F)F)c2)s1  17.2%
79. CN(C)c1ccc(CN2CCC(NC(=O)c3ccc(-c4cccc(C(F)(F)F)c4)s3)CC2)cc1  17.2%
80. CC(C)c1ccc(CN2CCC(NC(=O)c3ccc(-c4cccc(F)c4)s3)CC2)cc1  17.2%
81. COc1cccc(NC(=O)Nc2ccc(Nc3nc(C)cc(N4CCCC4)n3)cc2)c1  17.3%
82. CN(C)c1ccc(CN2CCC(NC(=O)c3ccc(-c4cccc(Cl)c4)s3)CC2)cc1  17.9%
83. COc1ccc(C(c2ccc(N(C)C)cc2)c2ccc(N(C)C)cc2)cc1  18.2%
84. CCOc1c(CCNCCCCNCCc2ccc3ccccc3c2OCC)ccc2ccccc12  18.4%
85. CCCc1cc(=O)[nH]c(-n2nc(C)cc2NC(=O)C(CC)c2ccccc2)n1 (stereo not drawn)  18.5%
86. CCCCOc1c(CCNCCCCNCCc2cc(F)c3ccccc3c2OCCCC)cc(F)c2ccccc12  19.6%
87. O=C(NC1CCN(Cc2ccc3c(c2)OCCO3)CC1)c1ccc(-c2cccc(C(F)(F)F)c2)s1  22%
88. CCOc1c(CNCCCCCCNCc2ccc3ccccc3c2OCC)ccc2ccccc12  22%
89. Cc1cc(N2CCCC2)nc(Nc2ccc(NC(=O)COc3ccccc3)cc2)n1  22.2%
90. O=C(NC1CCN(Cc2ccc(F)cc2)CC1)c1ccc(-c2cccc(C(F)(F)F)c2)s1  24.6%
91. CCCCCOc1ccc(C(=NC)N(CCCCC)CCCCC)c2ccccc12  25.2%
92. Cc1cc(N[C@@H](Cc2ccccc2)C(=O)NC2CCCC2)nc(NCC2CCCCC2)n1  26.2%
93. Cc1cccc(CNc2nc(C)cc(N[C@@H](Cc3ccccc3)C(=O)NC3CCCC3)n2)c1  27.3%
